Laboratory results from PubChem BioAssay AID485272 (The Scripps Research Institute Molecular Screening Center, 2010).
In all, about 330,000 compounds went through this assay and about 1,300 (0.39%) were called active. This excerpt belongs to a sample that is enriched for actives. Values without a mark were called inactive.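 Rule for the calls: active = percent inhibition above a cutoff equal to the mean of all tested compounds plus 3 SD (cut at about 15% in these data); inactive = the rest.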

Each molecule was assayed against Protein-arginine deiminase type-4 (Homo sapiens) (UniProt Q9UM07) (assay: human PAD4 inhibitors, primary screen, biochemical, fluorescence polarization, 1536-well format (AID 485272;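 note: 0% = PAD4 with RCA probe and DMSO and 100% = probe without PAD4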)). Details: recombinant PAD4, RCA probe fluorescence polarization; at 6.36 µM; hits give high values.
Protein-arginine deiminase type-4 (Homo sapiens), sequence (Q9UM07 whole entry, looked up): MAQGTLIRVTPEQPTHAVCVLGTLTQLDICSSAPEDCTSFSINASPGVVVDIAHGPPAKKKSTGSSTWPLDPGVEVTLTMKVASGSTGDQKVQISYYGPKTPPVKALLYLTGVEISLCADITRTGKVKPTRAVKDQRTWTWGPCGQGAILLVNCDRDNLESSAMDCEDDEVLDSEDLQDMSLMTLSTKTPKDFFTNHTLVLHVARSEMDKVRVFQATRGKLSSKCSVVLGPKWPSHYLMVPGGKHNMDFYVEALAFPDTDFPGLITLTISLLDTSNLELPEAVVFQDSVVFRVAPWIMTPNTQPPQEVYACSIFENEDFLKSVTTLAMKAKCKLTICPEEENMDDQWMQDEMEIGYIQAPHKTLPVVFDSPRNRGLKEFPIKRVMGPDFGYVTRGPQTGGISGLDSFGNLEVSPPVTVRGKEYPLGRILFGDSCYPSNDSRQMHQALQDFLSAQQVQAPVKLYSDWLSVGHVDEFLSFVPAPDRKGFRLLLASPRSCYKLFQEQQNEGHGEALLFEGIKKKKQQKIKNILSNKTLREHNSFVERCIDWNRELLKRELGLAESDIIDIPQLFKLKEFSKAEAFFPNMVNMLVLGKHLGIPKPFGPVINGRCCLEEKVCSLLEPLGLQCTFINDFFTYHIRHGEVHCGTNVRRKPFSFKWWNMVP

Row | Structure (SMILES) | inhibition
1 | O=S(=O)(Nc1ccc(O)c2ccccc12)c1ccc(OC(F)(F)F)cc1 | 20.5% (active)
2 | COCCCNC(=S)N1CCCC(c2nc3cc(C)c(C)cc3[nH]2)C1 (centres undefined) | -0.08%
3 | Clc1ccc(CSc2nnc3c(n2)[nH]c2ccccc23)cc1 | -2.24%
4 | Cc1ccc(/C=C2\CCn3c2nc2cc(C(=O)O)ccc2c3=O)c(C)c1 | -1.1%
5 | Cn1c(NC(=O)c2ccccc2)nc2ccccc21 | -1.36%
6 | O=C(NNC(=O)c1cccc(S(=O)(=O)Nc2ccc(Cl)cc2)c1)c1ccc(=O)[nH]c1 | 0.33%
7 | Cc1nc(Cl)c2oc3ccccc3c2n1 | 15.3% (active)
8 | CN(C)c1ccc(NC(=O)c2ccncc2)c2ccccc12 | -9.99%
9 | Cc1ccc(C(NC(=O)N2CCCC2)C(Cl)(Cl)Cl)cc1F (centres undefined) | 0.88%
10 | Cc1ccc(C(=O)CSc2nc3ccccc3c(=O)n2N)o1 | 28.9% (active)
11 | COc1ccc(S(=O)(=O)N2CCOCC2)cc1NC(=O)COc1ccccc1 | 6.68%
12 | CC(NC(=O)c1ccc(Cl)cc1)C(=O)N1CCCCC1 (centres undefined) | -2.13%
13 | CCOc1ccc(C2NC(=S)NC3=C2CCc2ccccc23)cc1 (centres undefined) | -0.5%
14 | CC(C)C(=O)N1CC(=O)Nc2ccc(F)cc2C1c1ccc(F)cc1 (centres undefined) | 4.93%
15 | CC(=O)c1cccc(NC(=O)N2CCCC2C(=O)NCCC(C)C)c1 (centres undefined) | -0.58%
16 | COc1ccc(C(=O)NCc2ccccc2C)cc1S(=O)(=O)NC1CCCC1 | 1.48%
17 | CCOC(=O)N1CCN(C(=O)c2ccccc2N(Cc2ccccc2)S(=O)(=O)c2ccc(OC)cc2)CC1 | -4.41%
18 | CC1CN(c2nc(-c3ccccc3)nnc2-c2ccccc2)CC(C)O1 (centres undefined) | -2.42%
19 | Oc1ccc(-c2[nH]ncc2-c2nc3ccccc3s2)c(O)c1 | 3.22%
20 | COc1cc(OC)cc(C(=O)Nc2ccc(-c3nc4ccccc4o3)c(O)c2)c1 | -9.35%

Row | Structure (SMILES) | inhibition
21 | COc1ccc(NC(=O)CSc2nc3ccccc3c(=O)n2C)cc1 | -0.44%
22 | CCC(CO)Oc1cc(NC(=O)c2cccc(F)c2)c2ncn(C(C)C)c2c1 (centres undefined) | 3.9%
23 | CN(C)N1C(N)=C(C#N)C(c2ccc(Br)cc2)C2=C1CCCC2=O (centres undefined) | -7.04%
24 | CCc1ccccc1NC(=S)Nc1cc(OC)c(NC(=O)C(C)C)cc1OC | 41.1% (active)
25 | O=C(CN1CCCCCC1)Nc1ccc(Cl)cc1F | -5.26%
26 | CC(C)n1cnc2c(NCc3ccccc3)cc(OCC3CCN(C)CC3)cc21 | 16.8% (active)
27 | CCCCCNC(=O)Cc1ccc(OC)cc1 | 1.91%
28 | COC(=O)c1ccc(NC(=O)CSc2nncc3ccc(OC)c(OC)c23)cc1 | 26.1% (active)
29 | O=C(NCCCN1CCN(c2ccc(F)cc2)CC1)Nc1ccc([N+](=O)[O-])cc1 | -8.31%
30 | COc1ccccc1C(=O)N/C(=C/c1ccc2c(c1)OCO2)C(=O)Nc1cccc(C(=O)O)c1 | 4.24%
31 | Cc1cc2c(cc1C)N(C(=O)CN1C(=O)c3ccccc3C1=O)C(C)(C)c1ssc(=S)c1-2 | 44.1% (active)
32 | O=C(COc1cccnc1[N+](=O)[O-])Nc1ccc(Cl)cc1F | -3.69%
33 | Cc1c(NC(=O)Nc2ccccc2Cl)sc(=S)n1C | -3.79%
34 | Cc1ccc(Nc2ccccc2N)cc1 | -6.09%
35 | CCC(CO)Oc1cc(NCc2ccccc2)c2ncn(C3CCCC3)c2c1 (centres undefined) | -6.94%
36 | CC(C)CNC(=S)NC(=O)c1ccc(Cl)cc1 | 3.77%
37 | Clc1ccc(C2=CSC3=Nc4cccc5cccc(c45)N23)cc1 | 15.1% (active)
38 | Cc1cc(Nc2ccccc2)n(C(=O)c2ccc(N)cc2)n1 | -3.04%
39 | Cc1cc(C(=O)CSc2nc(N)cc(=O)[nH]2)c(C)n1CCc1ccc(Cl)cc1 | 23.8% (active)
40 | O=C1CN(C(=O)CN2C(=O)NC3(CCCCC3)C2=O)c2ccccc2N1 | 1.47%

Row | Structure (SMILES) | inhibition
41 | Cc1c(C2=CCN(S(=O)(=O)c3ccc(Cl)cc3)CC2)c2ccccc2n1C | -48.2%
42 | CN1C(=O)c2cccc3c(N)ccc(c23)C1=O | 24% (active)
43 | COc1cc(C(=O)NCc2ccc3c(c2)cc(C)n3C)cc(OC)c1OC | 26.2% (active)
44 | O=C(Cc1c(F)cccc1Cl)Nc1ncc([N+](=O)[O-])s1 | -0.75%
45 | Cc1ccc(NC(=O)C(C)c2cccc(C(=O)c3ccccc3)c2)cc1 (centres undefined) | 1.32%
46 | Cc1nnsc1S(=O)(=O)Cc1ccccc1Cl | -3.79%
47 | O=C(CSc1nc2ccccc2c(=O)n1Cc1ccc(F)cc1)NCC1CCCO1 (centres undefined) | -1.2%
48 | CCCc1cc(=O)[nH]c(SCC(=O)c2cc(C)n(CCC)c2C)n1 | 1.34%
49 | CCOC(=O)N1CCC(NC(=O)CCc2ccccc2)CC1 | 1.67%
50 | CC(=O)Oc1ccccc1C(=O)Nc1ncc([N+](=O)[O-])s1 | 21.3% (active)
51 | Cc1nn(-c2ccccc2)c(C)c1NC(=O)COC(=O)c1cc(Cl)ccc1O | 2.71%
52 | CC(=O)N(CN1C(=O)C2C3C=CC(C3)C2C1=O)c1cccc(Cl)c1 (centres undefined) | -2.02%
53 | CCC(CO)Oc1cc(NC(=O)c2ccc(Cl)cc2)c2ncn(C(C)C)c2c1 (centres undefined) | -2.59%
54 | CC(=O)Nc1ccc(SCC(=O)Nc2ccccc2Oc2ccccc2)cc1 | 2.48%
55 | COc1ccc(/C=C(\NC(=O)c2ccc(OCC(C)C)cc2)C(=O)OCc2ccco2)cc1 | 1.51%
56 | COc1cc(/C=C2/C(=O)NN(c3cccc(Cl)c3)C2=O)cc(Br)c1O | -6.98%
57 | CN(C(=O)CN1C(=O)S/C(=C\c2ccccc2F)C1=O)C1CCS(=O)(=O)C1 (centres undefined) | 3.56%
58 | O=C(NCCc1ccccc1Cl)C1CCC(=O)N(CCCc2ccccc2)C1 (centres undefined) | 1.05%
59 | COc1cnn(-c2ccc([N+](=O)[O-])cc2)c(=O)c1Cl | 3.88%
